Results filed as inconclusive are left out. Calls of active or inactive are those of the source. Calls follow the shape of the dose curve; as a rule, active = well fitted cell-killing curve with a large enough effect; inconclusive = small, poorly fitted or top-dose-only effect, or effect the other way; inactive = no such curve, though single readings can be large or run the other way.
Assay: Viability qHTS for spleen associated tyrosine kinase inhibitor (SYKi) drug resistant MV4-11 cells (AID 1963824); also: nearly all actives have a fitted effect of over 35% in size
Details: SYKi-resistant MV4-11 viability, CellTiter-Glo, 72 h; series mostly up to 45 µM
Summary of the method: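 SYK inhibitor-resistant MV4-11 AML cells, 500 per well, added to predispensed compounds and incubated 72 hr at 37 C, 5% CO2. Viability measured by CellTiter-Glo luminescence after 10 min at room temperature.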
Potency is read from the fitted curve at half-maximal effect.

Structure (SMILES)	Potency
O=C1NC(=NCc2cccs2)S/C1=C/c1ccc2ncccc2c1	1.84 µM (active)
C=C1[C@H](OC(C)=O)[C@H]2[C@@H](OC(C)=O)[C@](C)(OC(C)=O)C[C@]2(OC(C)=O)C(=O)[C@H](C)/C=C/C(C)(C)C(=O)[C@H](OC(=O)C(C)CC)[C@H]1OC(C)=O (some centres not stated)	inactive
COc1cc(/C=C2\CC[C@H]3COC[C@@H](c4cc(F)c(F)c(F)c4)N3C2=O)ccc1-n1cnc(C)c1	13 µM (active)
C[C@@H]1CCCN1CCc1cc2cc(-c3ccc(C#N)cc3)ccc2o1	20.6 µM (active)
COC(=O)C1=CO[C@@H](O[C@@H]2O[C@H](CO)[C@@H](O)[C@H](O)[C@H]2O)[C@@H]2C(CO)=CC[C@]12O	inactive
CCNC(=O)Nc1ccc(-c2nc3c(c(N4CCOCC4C)n2)CCN(C2COC2)C3)cc1 (configuration not stated)	1.16 µM (active)
C=C1C(=O)OC2C1CCC1(C)C(O)CC=C(C)C21 (configuration not stated)	4.61 µM (active)
CC1(C)C(O)CCC2(C)C1C(O)C=C1COC(=O)C12O (configuration not stated)	inactive
Cc1c(C(=O)Nc2ccc(Oc3ccnc4[nH]cc(-c5ccccc5)c34)c(F)c2)c(=O)n(-c2ccc(F)cc2)n1C	0.0206 µM (active)
COc1ccc(CCC(=O)O)c(O[C@@H]2O[C@H](CO)[C@@H](O)[C@H](O)[C@H]2O)c1	inactive
CC(C)c1onc(-c2c(Cl)cccc2Cl)c1COc1ccc(/C=C/c2cccc(C(=O)O)c2)c(Cl)c1	14.8 µM (active)
C=CCc1ccc(OC(C)Cc2ccc(OC)c(OC)c2)c(OC)c1 (configuration not stated)	12.8 µM (active)

Source: PubChem BioAssay (NCATS)
